Assay [1] is described as follows: qHTS assay for small molecule agonists of the p53 signaling pathway (AID 651631; calls by dose curve; further: nearly all actives have a fitted effect of over 15% in size; further: potency means the concentration at half of the fitted maximal effect). An outline of the steps: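 HCT-116 cells carrying a stable p53 response element–beta-lactamase reporter were plated, rested 5 h at 37 °C, then exposed to compound in DMSO for 16 h at 37 °C; reporter activity was read as FRET substrate fluorescence after 2 h at room temperature.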
A general note: Quantitative high-throughput screening tests each substance at several concentrations.

A short description of assay [2]: qHTS assay for small molecules that induce genotoxicity in human embryonic kidney cells expressing luciferase-tagged ATAD5 (AID 651632). Further: nearly all actives have a fitted effect of over 15% in size. An outline of the steps: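 Concentration-response screen for ATAD5 upregulation in HEK293T luciferase reporter cells; 16 hr treatment at 37C, then luminescence after 30 min with Amplite at room temperature.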
A short description of assay [3]: qHTS assay for small molecule agonists of the p53 signaling pathway - cell viability (AID 651633; calls by dose curve; further: series mostly up to about 83 µM; nearly all actives have a fitted effect of over 30% in size). An outline of the steps:
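p53RE-bla cells were treated with compound for 16 hours at 37 C. Cytotoxicity was then measured as CellTiter-Glo luminescence after 30 min at room temperature.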

The nature of assay [4]: qHTS assay for small molecule disruptors of the mitochondrial membrane potential - cell viability (AID 720634; calls by dose curve;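 further: human HepG2 liver cancer cells; series mostly up to about 83 µM; nearly all actives have a fitted effect of over 20% in size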). Put shortly:
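In this qHTS format, HepG2 cells plated overnight were pinned with compound, incubated 1 hr, and assayed for ATP luminescence with CellTiter-Glo after m-MPI dye addition.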

A short description of assay [5]: qHTS assay for small molecule disruptors of the mitochondrial membrane potential (AID 720635). Further: potency means the concentration at half of the fitted maximal effect. An outline of the steps:
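HepG2 cells exposed to compound 1 hr at 37C, then Mito-MPS dye 30 min. Ratio read of aggregate (540/590 nm) versus monomer (490/535 nm) fluorescence.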

Assay [6] in a line: qHTS assay to test for compound auto fluorescence at 590 nm (red) in HepG2 cells (AID 720674). Put shortly:
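HepG2 cells, 2,000 per well in MEM with 10% FBS, attached overnight at 37 C, then got 23 nL compound or DMSO. After 1 hr at 37 C, 5% CO2, red fluorescence was read at 540/590 nm against Rose Bengal sodium as reference.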

The nature of assay [7]: qHTS assay to test for compound auto fluorescence at 460 nm (blue) in HEK293 cells (AID 720678). An outline of the steps: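 Measured: blue fluorescence (Ex 405/Em 460 nm) of compound-treated HEK293 cells, incubated overnight at 37C with 5% CO2 and scaled to triamterene equivalents.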
The nature of assay [8]: qHTS assay to test for compound auto fluorescence at 590 nm (red) in HEK293 cells (AID 720679). Put shortly: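 Using HEK293 cells at 2,000 per well, the screen added 23 nL of each compound after cell attachment and incubated overnight (37C, 5% CO2). The plate reader then captured red-label fluorescence, Ex/Em 540/590nm.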
Assay [9] is described as follows: qHTS assay for small molecules that induce genotoxicity in human embryonic kidney cells expressing luciferase-tagged ATAD5 - cell viability (AID 651634; calls by dose curve; further: nearly all actives have a fitted effect of over 25% in size). An outline of the steps:
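15.5 hr compound or vehicle exposure of HEK293T cells expressing luciferase-tagged ATAD5 at 37C; live-cell protease activity is read by fluorescence after 30 min of CellTiter-Fluor.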

The nature of assay [10]: qHTS assay to test for compound auto fluorescence at 535 nm (green) in HepG2 cells (AID 720675).

Values without a mark were called inactive. Inconclusive results are not listed. The source made the active and inactive calls. Unless noted, the call rests on the fitted dose curve; in most records, active means well fitted curve in the direction sought with a large enough effect in the repeat runs; inconclusive means weak or mixed curves; inactive means no such curve, though single readings can be large; an effect the other way counts as inactive or inconclusive.
On the % scale 0 is the no-effect control and ±100 the full control effect.

Turning to `CCOc1ccc(N)c([N+](=O)[O-])c1`, the Potency entry in assay [1], in [2], in assay [3], in assay [4], in [5] and in assay [6] was “inactive” throughout. The Potency entry in assay [8] is “inactive”. Also, in assay [7], the molecule was called inactive.

In the case of `Nc1ccc(S(=O)(=O)Nc2ccccc2)cc1`, the Potency result in assay [1], in assay [2], in assay [3], in assay [9], in assay [5] and in [6] was “inactive” throughout. Further, the Potency entry in assay [10] and in assay [8] was “inactive” in each case. The result in assay [7] was inactive.

As to `Cc1ncc(CO)c(C=O)c1O`, the Potency result in assay [1], in assay [2], in assay [3], in [4], in assay [5] and in assay [6] was “inactive” throughout. For the same molecule, the Potency result in [10] and in assay [8] was “inactive” throughout. Moreover, in assay [7], the outcome was inactive.

`CC(C)CC(=O)C1C(=O)c2ccccc2C1=O`: the Potency entry in assay [1], in [2], in assay [3], in assay [9], in [10] and in assay [8] was “inactive” each time. In [5], the Potency was 4.33 µM (active). In addition, in assay [7], the molecule was called inactive.

Take `O=C1CCC(=O)O1`: the Potency entry in assay [1], in assay [2], in assay [3], in assay [5], in assay [6] and in [10] was “inactive” throughout. Also, the Potency entry in assay [8] is “inactive”. For the same molecule, in assay [7], the molecule was classed as inactive.

Consider `CCCCC`, for which the Potency result in assay [1], in assay [2], in [3], in assay [9], in assay [4] and in [10] was “inactive” throughout. In assay [8], the Potency result is “inactive”. For the same molecule, the result in assay [7] was inactive.

For the molecule `CC[N+]1(CC)CCC(=C(c2ccccc2)c2ccccc2)C1C` (stereo not drawn), the Potency result in assay [1], in [2], in assay [3], in assay [4], in [5] and in assay [6] was “inactive” in each case. Further, the Potency result in [10] and in assay [8] was “inactive” each time. Besides, the molecule was called inactive in assay [7].

On to `C=C1[C@H]2CC[C@@H]3[C@H]2C(C)(C)CCC[C@]13C`, for which the Potency result in assay [1], in assay [2], in [3], in assay [4], in assay [6] and in assay [10] was “inactive” each time. For the same molecule, in assay [8], the Potency result was “inactive”. Further, the outcome in [7] was inactive.

Turning to `CN(C)C(=O)NC1(c2ccccc2)CCN(CC[C@@]2(c3ccc(F)c(F)c3)CN(C(=O)c3ccccc3)CCO2)CC1`, the Potency entry in assay [1], in assay [2], in [3], in assay [4], in assay [6] and in assay [8] was “inactive” each time. Also, the outcome in assay [7] was inactive.

As for `CCNc1cc(O)ccc1C`, the Potency entry in assay [1], in assay [2], in assay [3], in assay [9], in assay [4] and in [10] was “inactive” each time. Besides, in assay [8], the Potency entry was “inactive”. The outcome in assay [7] was inactive.

For the molecule `Cc1ccccc1S(=O)(=O)O`, the Potency result in assay [1], in assay [2], in assay [3], in assay [4], in [5] and in assay [6] was “inactive” in each case. The Potency result in assay [10] and in assay [8] was “inactive” throughout. For the same molecule, in assay [7], the call was inactive.

In the case of `c1ccc(CNCCNCc2ccccc2)cc1`, the Potency result in assay [1], in assay [2], in assay [3], in assay [4], in assay [6] and in assay [10] was “inactive” each time. For the same molecule, the Potency result in assay [8] was “inactive”. The molecule was called inactive in assay [7].

For `C[C@@H](c1ncncc1F)C(O)(Cn1cncn1)c1ccc(F)cc1F` (stereo partly drawn), the Potency result in assay [1], in assay [2], in assay [3], in assay [9], in assay [4] and in assay [10] was “inactive” each time. Moreover, the Potency result in assay [8] was “inactive”. The outcome in [7] was inactive.

Take `COC(C)(C)CCO`: the Potency result in assay [1], in assay [2], in [3], in [9], in assay [5] and in [6] was “inactive” in each case. Moreover, the Potency entry in assay [10] and in assay [8] was “inactive” each time. Further, in [7], the outcome was inactive.

As for `O=C(Cl)c1cc(C(=O)Cl)cc(C(=O)Cl)c1`, the Potency entry in assay [2], in [3], in [9], in assay [4], in assay [6] and in assay [10] was “inactive” each time. In assay [8], the Potency result was “inactive”. Further, the result in assay [7] was inactive.

As for `COc1ccc(-c2nc3ccc(C4=NNC(=O)CC4C)cc3[nH]2)cc1` (stereo not drawn), in assay [1], the Potency is 11.9 µM (active). For the same molecule, the Potency entry in assay [3], in assay [4], in [10] and in assay [8] was “inactive” throughout. The outcome in [7] was inactive.

For the molecule `COc1cc2nc(N(C)CCCNC(=O)C3CCCO3)nc(N)c2cc1OC` (stereo not drawn), the Potency result in assay [2], in [3], in [9], in assay [4] and in assay [5] was “inactive” throughout. Also, the fluorescence, % of fluorescein control in [10] is -0.0701% [at 18.6 µM]. Also, the fluorescence, % of triamterene in [7] is -0.108% [at 18.6 µM]. In addition, the fluorescence, % of fluorescent control in assay [8] is -0.585% [at 18.6 µM].

`C[N+]1(C)CCC(OC(=O)C(O)(c2ccccc2)C2CCCC2)C1` (stereo not drawn): the Potency entry in assay [2], in assay [3], in assay [9], in assay [4], in assay [5] and in assay [6] was “inactive” throughout. Also, the Potency result in [10] and in assay [8] was “inactive” in each case. Also, in [7], the outcome was inactive.

In the case of `C=CC(=O)OCCOc1ccccc1`, the Potency in [1] is 68.5 µM (active). In addition, the Potency result in assay [9], in assay [4], in assay [10] and in assay [8] was “inactive” in each case. Also, the molecule was classed as inactive in assay [7].

Values taken from PubChem BioAssay (Tox21).
